High-throughput results (PubChem)
Sampled rows, rich in hits. Any-hit rate of the full collection: about 10%.
GPT2 inhibitor: blocks human glutamate pyruvate transaminase 2. Recombinant GPT2, coupled pyruvate oxidase/HRP Amplex Red fluorescence. AID 1671188. Q8TD30. Potency, µM (titrated, usually from 57.7 µM), most hits filed as inhibitors. hit rate 0.25% among 100,000; further: nearly all actives have a fitted effect of over 60% in size
Target sequence (Q8TD30 whole entry, looked up): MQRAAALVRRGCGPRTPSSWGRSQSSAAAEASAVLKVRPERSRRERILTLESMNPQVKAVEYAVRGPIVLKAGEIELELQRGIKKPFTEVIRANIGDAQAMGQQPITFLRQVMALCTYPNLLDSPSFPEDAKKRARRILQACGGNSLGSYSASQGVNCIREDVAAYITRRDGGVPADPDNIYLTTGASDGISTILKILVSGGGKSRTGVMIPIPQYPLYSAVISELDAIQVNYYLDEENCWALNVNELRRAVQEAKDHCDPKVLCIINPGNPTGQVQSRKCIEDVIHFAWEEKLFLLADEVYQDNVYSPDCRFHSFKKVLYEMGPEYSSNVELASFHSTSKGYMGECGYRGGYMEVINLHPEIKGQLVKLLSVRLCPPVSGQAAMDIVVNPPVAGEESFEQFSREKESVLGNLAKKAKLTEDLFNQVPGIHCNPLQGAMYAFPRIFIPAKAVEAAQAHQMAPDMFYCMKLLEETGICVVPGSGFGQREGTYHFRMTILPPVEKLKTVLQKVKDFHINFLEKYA
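Recombinant GPT2 (10ng/uL) with 250uM a-KG and 2mM L-alanine, 30 min at room temperature, in HEPES pH 7.5 buffer. Pyruvate detected by pyruvate oxidase/HRP/Amplex Red fluorescence after 30 min in the dark; AOA (50uM) as positive control.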
HEK cytotox: kills HEK 293 cells | HEK 293 viability, ATP luminescence (CellTiter-Glo), 48-72 h | Potency, µM (highest dose often 115 µM), most hits filed as inhibitors | hit rate 6.6% among 94,000 | AID 1345083; further: nearly all actives have a fitted effect of over 60% in size
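HEK 293 cells at 250 cells/well were exposed to compounds by pintool transfer for 48 or 72 hr at 37 degree Celsius, 5% CO2. Viability was read as ATP-coupled luminescence with CellTiter-Glo after 10 min at room temperature.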
NIH3T3 tox: NIH 3T3 cell cytotoxicity; Potency, µM (top dose mostly 96.7 µM), usual class: inhibitors; AID 1345082; NIH 3T3 viability, CellTiter-Glo ATP luminescence, 48-72 h; hit rate 4.3% among 94,000; further: nearly all actives have a fitted effect of over 55% in size
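Cytotoxicity is measured as loss of cellular ATP: NIH 3T3 cells (400/well) are exposed to compound for 48 or 72 hr at 37 °C, then CellTiter-Glo luminescence is imaged after 10 min at room temperature.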
Luciferase inh: inhibitors of firefly (Photinus pyralis) luciferase | purified P. pyralis luciferase, luminescence, biochemical | P08659 | Potency, µM (doses to about 115 µM), most hits filed as inhibitors | AID 1347043 | hit rate 2.5% among 76,000; further: nearly all actives have a fitted effect of over 65% in size
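Biochemical qHTS: compound (6-point titration) added to 10uM D-luciferin plus 10uM ATP in Tris acetate pH 7.5 buffer with Mg, Tween-20 and BSA, then purified enzyme at 10nM; light output imaged.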
hNpr1 antagonist: blocks ANP-stimulated signaling of human Npr1 receptor; P16066; HEK293 hNpr1 GloSensor cGMP, ANP-stimulated luminescence; Potency, µM (doses to about 46.3 µM), actives largely listed as inhibitors; hit rate 1.6% among 76,000; AID 1347048; calls by dose curve; further: nearly all actives have a fitted effect of over 60% in size
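HEK293 cells stably expressing human Npr1 and cGMP GloSensor pGS-40F, loaded 2 h with 2% GloSensor reagent, given compound 30 min at room temperature. Luminescence read before and 20 min after 0.1 nM hNppA.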
Numbers stand for hits; 0 = inactive; ? = inconclusive; - = no result shown; [ ] = another dose, or the depositor's remark. Unless noted, the call rests on the fitted dose curve; in most records, active means well fitted curve in the direction sought with a large enough effect; inconclusive means small, poorly fitted or top-dose-only effect, or another doubt; inactive means no such curve, though single readings can be large; an effect the other way counts as inactive or inconclusive.

SMILES | GPT2 inhibitor | HEK cytotox | NIH3T3 tox | Luciferase inh | hNpr1 antagonist
CC(C)Cc1cnc(C2CCCN(C(=O)OC(C)(C)C)C2)[nH]1 (centres undefined) | 0 | ? | 89µM | - | -
COc1ccc(CN2C(=O)COC[C@H]2C(=O)Nc2ccc(OC)c(C(F)(F)F)c2)cc1 | 0 | 44.7µM | ? | 0 | ?
COc1ccc2ccccc2c1CCNC(=O)CC1C(=O)NCCN1C(C)C (centres undefined) | 0 | 0 | 0 | 0 | 0
CCN1c2cc(C(=O)Nc3cc(F)cc(F)c3)ccc2C(=O)N2CCCCC21 (centres undefined) | 0 | 35.5µM | 28.2µM | 0 | 0
Cc1cccc(-c2noc([C@@H]3Cc4nc[nH]c4CN3C(=O)C3CCCCC3)n2)c1 | 0 | ? | ? | 56µM | 0
COc1ccc(Cc2nnc3ccc(C(=O)NCCc4ccc(Cl)cc4)cn23)cc1 | 0 | 89.1µM | ? | - | -
Cn1c(C(=O)N2CCNc3cnc(Nc4ccccc4)nc3C2)cc2ccccc21 | 0 | ? | ? | 0 | ?
CC1(CCCCc2ccccc2)COc2ccc(C(=O)N3CCOCC3)cc2N1 (centres undefined) | ? | ? | ? | 0 | ?
O=C([C@@H]1C[C@H](Oc2cccnc2)CN1C(=O)Cn1c(=O)oc2ccccc21)N1CCCC1 | 0 | 0 | 0 | 0 | 0
Cc1ccc(S(=O)(=O)Nc2ccc(C)n(CC(=O)N3CCCCCC3)c2=O)cc1 | 0 | 0 | 0 | 0 | 0
O=C(c1cc(=O)[nH]c2cc(F)ccc12)N1CCCC(CCc2ccc(F)cc2)C1 (centres undefined) | 0[11.5 µM] | ? | ? | 0 | ?
O=C(NCc1ccc(Cl)cc1)c1cc(-c2ccc(F)cc2)c2nncn2n1 | 0 | 0 | 0 | - | -
Cc1ccc(CN2CCn3c(nn(-c4ccc(C(F)(F)F)cc4)c3=O)C2)cc1 | 0 | ? | ? | 0 | 0
Cc1ccc(CN[C@@H]2CO[C@H](CNC(=O)c3ccccc3)[C@H]2O)cc1 | 0 | 0 | 0 | 0 | 0
Cc1cc(S(=O)(=O)N2CCCN(C)c3ccccc32)ccc1Cl | 0 | ? | ? | - | -
Cc1nn(-c2ccccc2)c2c1C(C1CC1)N(C1CCN(Cc3ccccc3)CC1)C2=O (centres undefined) | - | 0 | 0 | - | -
O=C(c1ccccc1Cl)N1CCCC(C(=O)N2CCCC2c2nc3ccncc3[nH]2)C1 (centres undefined) | 0 | 0 | 0 | - | -
CCC(C)NC(=O)c1ccccc1-c1ccc(OC)nn1 (centres undefined) | - | 0 | 0 | - | -
O=C1CN([S+](=O)([O-])Cc2ccccc2)CC(O)CN1CCc1ccccc1 (centres undefined) | - | ? | 0 | - | -
Cc1ccc(-c2ccccc2CN2CCN(C(=O)NC3CCCC3)CC2)cc1Cl | 0 | 22µM | 20µM | - | -
COc1ccc(C(=O)N2CCCC3(C2)NC(=O)N(Cc2ccc(C)cc2)C3=O)cc1 (centres undefined) | 0 | 0 | 0 | 0 | 0
Cn1nccc1-c1cc2c(ccn2C)c(C(=O)NCc2cccnc2)n1 | ? | 0 | 28µM | 0 | 0
COc1ncccc1-c1cc(-c2cccnc2)c2cncn2c1 | 0 | ? | ? | 0 | 0
O=C(c1cccs1)N1CCCN(c2cc(-c3ccc(Cl)cc3)[nH]n2)CC1 | 0 | 45µM | ? | ? | ?
O=[S+]([O-])(NC1CCN(Cc2ccc(-c3ccsc3)cc2)C1)c1cccs1 (centres undefined) | 0 | 40µM | 35µM | - | -
SMILES | GPT2 inhibitor | HEK cytotox | NIH3T3 tox | Luciferase inh | hNpr1 antagonist
Cn1cc(CN2CCN(c3ccc(C#N)cn3)CC2)c(-c2ccccc2)n1 | 0 | 79.4µM | ? | 0 | 0
COC(=O)c1ccc(NC(=O)N2CCC3(CC2)N(CC2CC2)C(=O)CS3=O)cc1 (centres undefined) | 0 | 0 | 0 | 0 | 0
COc1cncc(Nc2cnc3ccc(-c4ccc(F)cc4)nn23)c1 | ? | 100µM | 79µM | 0 | 0
Cc1ccc(C2Cn3nnc(C(=O)N4CCC(C(=O)NCC5CC5)CC4)c3CO2)cc1 (centres undefined) | 0 | 0 | 0 | 25.1µM | 0
O=C(Nc1ccc(Cl)cc1)c1ccc(Cn2ccn3nc4c(c3c2=O)CCCC4)cc1 | 0 | ? | 0 | 0 | 0
CCOc1ccccc1C(=O)N1CCCC2(C1)NC(=O)N(Cc1ccc(Cl)cc1)C2=O (centres undefined) | 0 | 79µM | ? | 0 | 0
CCC1CN(C(=O)c2ccc3nc(-c4ccccc4)cn3c2)CCN1C(C)C (centres undefined) | 0 | ? | 0 | ? | 0
CCc1ccc(CNC(=O)C2CCN(C(=O)c3ncn4c3COC(c3ccc(F)cc3)C4)CC2)cc1 (centres undefined) | 0 | 0 | 0 | ? | 0
CC(C)C[C@@H]1N[C@H](C(=O)NCc2ccco2)Cc2c[nH]c3cccc1c23 | 0 | 35µM | 100µM | 0 | 0
COCc1cc(=O)n(CC(=O)Nc2cc(Cl)ccc2C)c(N2CCOCC2)n1 | 0 | 0 | 0 | 0 | 0
CCOC(=O)c1ccc(NC(=O)N2Cc3[nH]cnc3C[C@H]2c2nc(C(C)C)no2)cc1 | 0 | ? | 100µM | 0 | 0
COc1ccc(-c2noc([C@@H]3C[C@@H](O)CN3Cc3ccc(F)cc3)n2)cc1 | 0 | ? | 0 | 45µM | 0
COc1ccc(CN2CCC(c3nn(Cc4ccccc4)c(=O)[nH]3)CC2)cc1 | 0 | 0 | 0 | 0 | 0
COc1ccccc1-c1cccc(C(=O)N2CCN(C(=O)c3ccccc3C)CC2)c1 | 0 | 32µM | 35µM | - | -
Cn1ncc2c(C(=O)NCC3CCCCCC3)cc(-c3ccccc3F)nc21 | - | 31.6µM | ? | - | -
O=C(NCCCN1CCOCC1)c1ccc(-c2ccc(N3CCCCCC3)nc2)cc1 | 0 | 35.5µM | ? | ? | 0
COCc1cccc(-c2n[nH]c3c2CC(=O)N(Cc2ccc(OC)cc2)C3)c1 | 0 | ? | 25µM | 0 | 0
COc1ccccc1CC(=O)N1CCCc2ncc(C(=O)N3CCCC[C@@H]3c3ccccc3)cc21 | 0 | ? | 0 | 0 | 0
O=C(N[C@H]1CCN2C(=O)c3cc(-c4cccc(C(F)(F)F)c4)ccc3NC(=O)[C@@H]2C1)c1ccncc1 | 0 | 39.8µM | ? | 0 | 0
COc1ccc(-c2cc(N3CCCN(C(=O)Cc4ccc(Cl)cc4)CC3)n[nH]2)cc1 | ? | 45µM | ? | 0 | 0
O=C(c1ccccc1)N1CCC2(CC1)CCN(Cc1cccs1)c1ccccc1O2 | 0 | ? | ? | 0 | 0
O=C(NCc1cccs1)c1ccc2nnc(-c3cc(C(F)(F)F)cc(C(F)(F)F)c3)n2c1 | 0 | ? | ? | - | -
CC1(C)[C@H]2CC[C@@H](CNC(=O)c3cccc(Cl)c3)[C@@H]1C2 | 0 | 79µM | ? | 0 | 0
COc1cccc(-c2nc(-c3c(C)noc3C)cc3cc(C)oc23)c1 | 0 | ? | ? | 0 | 0
CC1(C)[C@H](Cc2cc(CN3CCN(c4ccccc4)CC3)on2)C[C@@H]1NCC1CC1 | 0 | 89µM | ? | 0 | 0
